Test results from PubChem BioAssay (Tox21).
Records with an inconclusive call do not appear. The source made the active and inactive calls. Calls come from the whole dose curve; as a rule, active = well fitted inhibition curve with a large enough effect in the repeat runs; inconclusive = weak or mixed curves; inactive = flat fitted curve, though single readings scatter.

test: qHTS assay to identify small molecule HDAC inhibitors (AID 1259364); settings: HCT-116 HDAC-Glo I/II luminescence, 2 h; series mostly up to 92.4 µM; activity change, negative = inhibition: at the top concentration; note: nearly all actives have a fitted effect of over 45% in size; for activity change, negative = inhibition: top concentration of the series differs between compounds
Text: U.S. Tox21 Program National Center for Advancing Translational Sciences [NCATS] NIH Chemical Genomics Center [NCGC] U.S. Environmental Protection Agency [EPA] National Institutes of Environmental Health Sciences [NIEHS] National Toxicology Program [NTP] U.S. Food and Drug Administration [FDA] Tox21 Assay Overview: Histone deacetylases (HDACs) are a group of epigenetic enzymes that regulate gene expression by histone deacetylation. HDACs are capable of introducing epigenetic modifications and such aberrations contribute to the onset and progression of several human diseases, thus making HDACs a popular therapeutic target. For identifying endogenous class I/II HDAC inhibitors a homogenous, luminogenic HDAC I/II cell based assay was used to measure the relative activity of class I and II HDACs from cells. Wild type HCT-116 cells were used to screen Tox21 libraries for identifying class I/II HDAC inhibitors.
Tox21 Assay Protocol Summary: HCT-116 cells were dispensed at 1,500 per well in 5uL of culture medium into white solid bottom 1536-well plates (Greiner Bio-One, Monroe, NC) using a Multidrop Combi (Thermo Scientific, Waltham, MA) dispenser. The assay plates were incubated at 37 C and 5% CO2 for an overnight, and then 23nL of compounds dissolved in DMSO and positive control were transferred using a Pintool station (Wako, San Diego, CA). The assay plates were incubated at 37C and 5% CO2 for 2hr. After compound treatment, 4uL of HDAC-Glo reagent (Promega Corporation, Madison, WI) was added to each well of the assay plates using Flying Reagent Dispenser (FRD, Aurora Discovery, San Diego, CA) and incubated the assay plates at room temperature for 30min. The luminescence signal was quantified using a ViewLux plate reader (Perkin Elmer, Shelton, CT).
% is set by controls: 0 for no effect and ±100 for the full control effect; potency is the fitted concentration of half-maximal effect.

SMILES	activity change, negative = inhibition	Potency
OC(Cc1ccccc1Cl)(Cn1cncn1)C1(Cl)CC1 (stereo not given)	-0.532% (inactive)	–
O=C/C(Cl)=C(/Cl)C(=O)O	–	inactive
CCc1cc(C)cc(CC)c1-c1c(OC(=O)C(C)(C)C)n2n(c1=O)CCOCC2	-12% (inactive)	–
N#CCc1ccc(Cl)cc1	8.14% (inactive)	–
N#CCCC(Br)(C#N)CBr (stereo not given)	-1.99% (inactive)	–
CC(C)C(=O)Cl	-0.375% (inactive)	–
C[C@@H](Oc1ccc(Cl)cc1Cl)C(=O)O	1.43% (inactive)	–
CC(C)Oc1cccc(NC(=O)c2ccccc2C(F)(F)F)c1	8.01% (inactive)	–
O=S(=O)(c1ccc(Cl)cc1)c1ccc(Cl)cc1	-7.12% (inactive)	–
Fc1cccc(Cl)c1CCl	-5.17% (inactive)	–
ClC1=C(Cl)C2(Cl)C3C(Cl)C(Cl)CC3C1(Cl)C2(Cl)Cl (stereo not given)	–	inactive
Nc1c(Oc2ccccc2)cc(O)c2c1C(=O)c1ccccc1C2=O	-9.39% [at 42.5 µM] (inactive)	–
Oc1ccc2ccc3cccc4ccc1c2c34	4.91% (inactive)	–
Cc1cc(C)c(C2=C(OC(=O)CC(C)(C)C)C3(CCCC3)OC2=O)c(C)c1	-0.515% (inactive)	–
CC[C@H]1C[C@@H]2C[C@H]3c4[nH]c5ccc(OC)cc5c4CCN(C2)[C@@H]13	17.5% (inactive)	–
CC(C)CC(C)Nc1ccc(Nc2ccccc2)cc1 (stereo not given)	-6.66% (inactive)	–
CC(=O)c1cc(C(C)(C)C)cc2c1CCC2(C)C	1.93% (inactive)	–
CC[C@H](C)[C@H]1O[C@]2(C=C[C@@H]1C)C[C@@H]1C[C@@H](C/C=C(\C)[C@@H](O[C@H]3C[C@H](OC)[C@@H](O[C@H]4C[C@H](OC)[C@@H](O)[C@H](C)O4)[C@H](C)O3)[C@@H](C)/C=C/C=C3\CO[C@@H]4[C@H](O)C(C)=C[C@@H](C(=O)O1)[C@]34O)O2	-2% [at 42.5 µM] (inactive)	–
c1cc[c]([Sb]([c]2ccccc2)[c]2ccccc2)cc1	-0.756% (inactive)	–
Oc1cccc(-c2ccccc2)c1	-23% (inactive)	–

SMILES	activity change, negative = inhibition	Potency
CCCN(CCC)CCc1c[nH]c2ccccc12	8.85% (inactive)	–
CC(C)CCCCCOC(=O)c1ccccc1C(=O)OCCCCCC(C)C	-7.5% (inactive)	–
COc1cc(N)c(Cl)cc1C(=O)NC1CN2CCC1CC2 (stereo not given)	3.07% [at 42.5 µM] (inactive)	–
Clc1ccc(CO/N=C(\Cn2ccnc2)c2ccc(Cl)cc2Cl)c(Cl)c1	1.47% [at 42.5 µM] (inactive)	–
C=CC(=O)OCCCCOC(=O)C=C	-18.6% (inactive)	–
[Hg+2].[I-].[I-]	–	24.3 µM (active)
CCCCCCCCCCCCBr	11.5% (inactive)	–
CCCCCCCCCCCCCCCC[N+](C)(C)C	–	inactive
Clc1ccc(COC(Cn2ccnc2)c2ccc(Cl)cc2Cl)cc1 (stereo not given)	–	inactive
O=C(Cl)c1ccc(Cl)cc1	2.94% (inactive)	–
ClCc1ccc(Cl)cc1Cl	1.57% (inactive)	–
CC(C)(C)OO	-1.18% (inactive)	–
Clc1ccc(C(Cl)(Cl)Cl)c(Cl)c1	0.636% (inactive)	–
CCCCCCCCc1ccc(O)cc1	-1.58% (inactive)	–
CCC[CH2][Sn]([CH2]CCC)([CH2]CCC)[O]C(=O)c1ccccc1	-3.5% (inactive)	–
O=C(CCCN1CCC2(CC1)C(=O)NCN2c1ccccc1)c1ccc(F)cc1	0% [at 42.5 µM] (inactive)	–
CCCCCCCCCC[N+](C)(C)CCCCCCCCCC	10.4% (inactive)	–
C[C@@H]1O[C@@H](O[C@@H]2C=C3CC[C@@H]4[C@H](CC[C@]5(C)[C@@H](c6ccc(=O)oc6)CC[C@]45O)[C@@]3(C)CC2)[C@H](O)[C@H](O)[C@H]1O	-5.97% [at 42.5 µM] (inactive)	–
COc1ccc(N)cc1N	–	inactive
O=C(CCl)Nc1ccccc1	0.663% (inactive)	–
